Bioassay records (PubChem BioAssay)
The entries come from a sample that favours hits as a whole.
Tg IFNy HTS – T. gondii growth inhibition under IFN-gamma; Toxoplasma gondii growth in IFN-gamma-treated host cells; hits give low values; activity change, negative = inhibition, % (no concentration beside the values); 69,000 compounds, 3.8% hits; AID 1259416; in the data active = activity change below about -70%, passing the limit was not always enough;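 also: host cells are HeLa cells infected with Toxoplasma gondii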
* = called active by the depositor.

How did O=C(Cn1c(=O)cc(C(=O)N2CCCCC2)c2ccccc21)Nc1cccc(F)c1 do in these assays?
Tg IFNy HTS: -7

How did Cn1c(CCC(=O)NC2CC(C)(C)Oc3ccccc32)nc2cc(Cl)ccc21 (stereo unspecified) do in these assays?
Tg IFNy HTS: 5

Results for CN1CCN(Cc2n[nH]c(=O)n2CCc2ccccc2F)CC1 ?
Tg IFNy HTS: 8

What do the screens show for `CN(C)CC1(O)CCCN(C(=O)CCn2ccccc2=O)C1` (stereo unspecified)?
Tg IFNy HTS: -3

What do the screens show for `Cc1onc(C(C)C)c1C(=O)N1CCC(c2cc(C(F)(F)F)c3c(N)[nH]nc3n2)CC1`?
Tg IFNy HTS: -75*

Results for NC(=O)N/N=C/c1ccc(Oc2ccc(F)cc2)cc1 ?
Tg IFNy HTS: 19

Results for CN(C)CCN1CCOC2CCN(C(=O)c3ccc[nH]3)CCC21 (stereo unspecified) ?
Tg IFNy HTS: -23

How did Cc1cc(N2CC(c3ccccn3)C2)nc(-c2ccccc2O)n1 do in these assays?
Tg IFNy HTS: -14

Results for O=Nc1c(-c2c(O)[nH]c3cc(Br)ccc23)[nH]c2ccccc12 ?
Tg IFNy HTS: -92*

How did C=CCN1C(=O)CCC12CCN(Cc1c(C)noc1C)CC2 do in these assays?
Tg IFNy HTS: 9

Results for Clc1ccc(-c2nc(C34CC5CC(CC(C5)C3)C4)cs2)cc1 ?
Tg IFNy HTS: 68

How did Cn1nccc1-c1nnn2c1COC(CNc1ncccn1)C2 (stereo unspecified) do in these assays?
Tg IFNy HTS: 171

What do the screens show for `COc1ccc(O)c(C2=Nc3ccccc3N=C(c3ccccc3)C2)c1`?
Tg IFNy HTS: 167

Results for CN(CCc1ccccn1)c1ncccc1CNC(=O)C1COCCO1 (stereo unspecified) ?
Tg IFNy HTS: 7

How did C=CCc1cc(CN2CCN3CCN(C)C(=O)C3C2)cc(OC)c1O (stereo unspecified) do in these assays?
Tg IFNy HTS: 12

How did Clc1ccc(CSc2n[nH]c(-c3ccccn3)n2)cc1 do in these assays?
Tg IFNy HTS: -62

Results for COCCC(=O)c1cc(-c2ccn(-c3ccccc3)n2)n2ccccc12 ?
Tg IFNy HTS: 89

What do the screens show for `CCOC(=O)c1nc(N(Cc2cccs2)C2CCCC2)c2ccccc2n1`?
Tg IFNy HTS: -76*

What do the screens show for `O=C1CC(c2cccc3[nH]ccc23)c2c(n[nH]c2C2CCC2)N1` (stereo unspecified)?
Tg IFNy HTS: -1

What do the screens show for `O=C(Nc1ccncc1)c1cc([N+](=O)[O-])ccc1Cl`?
Tg IFNy HTS: -82*

How did CCC(C)(C)n1nnnc1C(c1cc2cccc(C)c2[nH]c1=O)N1CCC(C)CC1 (stereo unspecified) do in these assays?
Tg IFNy HTS: 42

How did O=C(Nc1ccccc1)N(Cc1ccc(Cl)cc1)Cc1nc2ccccc2c(=O)[nH]1 do in these assays?
Tg IFNy HTS: -46

What do the screens show for `Cc1cc2nc(CCNC(=O)c3cnc(-c4ccc(Cl)cc4)nc3)[nH]c2cc1C`?
Tg IFNy HTS: -95*

Results for COc1cccc(C(=O)NCCc2csc(-c3ccc(F)cc3)n2)c1 ?
Tg IFNy HTS: -68

Results for c1cncc(COC2CCCN(Cc3ccncc3)C2)c1 (stereo unspecified) ?
Tg IFNy HTS: 1

How did CCOC(=O)c1cccc(NC(=O)CN2C(=O)CCc3cc(S(=O)(=O)N4CCCCC4)ccc32)c1 do in these assays?
Tg IFNy HTS: -34

What do the screens show for `CNc1ncccc1C(=O)N[C@H]1C[C@H]2C(=O)N(C)CC(=O)N2C1`?
Tg IFNy HTS: -27

What do the screens show for `CCc1nccn1C(C)C(=O)N1CCN(c2ccccc2C(F)(F)F)CC1` (stereo unspecified)?
Tg IFNy HTS: -40
